High-throughput results as filed in PubChem BioAssay.
Shown are actives, neighbours in structure and some others; about 5.9% of the full set was active somewhere.
HEK293 tox: qHTS of GLP-1 Receptor Inverse Agonists: Cytotox Screen | hit rate 0.13% among 410,000 | Potency, µM (titrated, usually from 38.3 µM), inactives show at the highest dose activity change, negative = inhibition, usual class: inhibitors | HEK293 cAMP-luciferase reporter cells, luminescence, 24 h;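 also: loss of luciferase light is scored as toxicity; % is scaled to controls: 0 for no effect and ±100 for the full control effect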
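Compound-treated cells are incubated 24 hr at 37 deg C under 5% CO2 after a 12 hour attachment period, then luciferase detection reagent is added and luminescence is measured following 12 min at room temperature; lowered signal indicates toxicity.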
Gal4-VP16 FLuc: VP16 counterscreen qHTS for inhibitors of ROR gamma transcriptional activity; hit rate 3.5% among 310,000; Drosophila S2 Gal4-VP16 UAS-luciferase, luminescence, 20 h; Potency, µM (titrated, usually from 53.6 µM), inactives show at the top dose activity, negative = inhibition, most hits filed as inhibitors;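 also: Gal4-VP16 expression switched on by copper sulfate through the metallothionein promoter; % is scaled to controls: 0 for no effect and ±100 for the full control effect; nearly all actives have a fitted effect of over 50% in size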
RORg inh: qHTS for inhibitors of ROR gamma transcriptional activity; Nuclear receptor ROR-gamma (Mus musculus), P51450; Drosophila S2 Gal4-RORgamma UAS-luciferase reporter, 20 h; Potency, µM (doses to about 53.6 µM), without a hit: top-dose activity change, negative = inhibition, hits mostly inhibitors; hit rate 5.4% among 310,000; AID 2551, 2010; also: % is scaled to controls: 0 for no effect and ±100 for the full control effect; nearly all actives have a fitted effect of over 60% in size
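Luminescence from a UAS-regulated Photinus luciferase reporter in stably transfected Drosophila Schneider cells is measured; decreased signal marks ROR gamma inhibition. Fusion expression is induced by 700 uM copper sulfate for 20 hr.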
GLP1R ag: qHTS of GLP-1 Receptor Agonists | Glucagon-like peptide 1 receptor (Homo sapiens), P43220 | HEK293 GLP-1R CRE-luciferase, luminescence, 4-6 h; cells express a hypersensitive GLP-1R form | Potency, µM (doses to about 45.6 µM), for the others: at the highest dose activation, actives largely listed as activators | hit rate 0.007% among 380,000; also: % of control where 0% means no effect
Target sequence (P43220 whole entry, looked up): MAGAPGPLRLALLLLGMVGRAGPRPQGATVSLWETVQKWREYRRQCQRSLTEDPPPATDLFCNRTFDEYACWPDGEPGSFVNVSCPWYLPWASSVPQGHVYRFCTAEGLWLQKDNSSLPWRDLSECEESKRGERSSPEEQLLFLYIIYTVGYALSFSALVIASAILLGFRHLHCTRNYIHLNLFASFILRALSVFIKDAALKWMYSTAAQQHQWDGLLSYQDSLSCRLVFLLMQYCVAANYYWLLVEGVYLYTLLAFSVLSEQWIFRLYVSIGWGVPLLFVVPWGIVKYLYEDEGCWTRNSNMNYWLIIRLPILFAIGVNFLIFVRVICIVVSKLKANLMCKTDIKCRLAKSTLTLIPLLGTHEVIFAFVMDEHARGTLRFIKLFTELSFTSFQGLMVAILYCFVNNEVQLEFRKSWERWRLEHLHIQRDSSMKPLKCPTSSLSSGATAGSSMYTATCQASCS
GLP-1R inv ag: qHTS of GLP-1 Receptor Inverse Agonists (Inhibition Mode) | Glucagon-like peptide 1 receptor (Homo sapiens), P43220 | HEK293 GLP-1R CRE-luciferase, luminescence, 24 h; GLP-1R form is constitutively active | Potency, µM (titrated, usually from 38.3 µM), for inactives: top-dose activity change, negative = inhibition, hits mostly inhibitors | hit rate 1.6% among 410,000 | AID 624417, 2012; also: % is scaled to controls: 0 for no effect and ±100 for the full control effect; nearly all actives have a fitted effect of over 55% in size
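Readout was luciferase luminescence, measured 12 min after detection reagent at room temperature. Beforehand, GLP-1R reporter HEK293 cells had sat 12 h, then received compounds for 24 hr at 37 deg C.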
The depositor's hits bear a star; u = inconclusive; x = no result shown; [ ] = dose if it differs, or a comment. Calls follow the shape of the dose curve; as a rule, active = well fitted curve in the direction sought with a large enough effect; inconclusive = small, poorly fitted or top-dose-only effect, or another doubt; inactive = no such curve, though single readings can be large; an effect the other way counts as inactive or inconclusive. Potency is read from the fitted curve at half-maximal effect.

SMILES	HEK293 tox	Gal4-VP16 FLuc	RORg inh	GLP1R ag	GLP-1R inv ag
Cc1cccc(CSc2cccc3cccnc23)c1	u	7.94µM*	4.47µM*	-18.5%	u
CC(=O)Nc1nc2ccccc2n1Cc1ccccc1	-5.9%	5.62µM*	2.24µM*	-5.0%	83.5%
COc1ccc(SCC(CC(C)C)N2CCN(C)CCC2=O)cc1 (configuration not stated)	x	11.8%	11.3%	x	x
COc1ccc(C2=N[C@@H](C(C)C)CO2)cc1	x	16.2%[96.6 µM]	-20.0%[96.6 µM]	x	x
Cc1ccc(S(=O)(=O)N2CCOCC2)cc1C(=O)NC(=S)N1CC(C)OC(C)C1 (configuration not stated)	0.5%	15.8µM*	4.47µM*	12.5%	-6.7%
O=C(Nc1nc(-c2cc3ccccc3o2)cs1)c1ccc(S(=O)(=O)N2CCCC2)cc1	-12.9%	7.94µM*	u	1.0%	u
CCCCC(=O)NC1(C(F)(F)F)C(=O)Nc2c1c(=O)[nH]c(=O)n2-c1ccc(F)cc1 (configuration not stated)	14.4%	x	x	x	15.8%
COc1ccc(-n2c(=S)[nH]c3cc(C(=O)NC4CCCCC4)ccc3c2=O)c(OC)c1	1.0%[7.66 µM]	-15.9%	40.1%	-0.6%	2.5%[7.66 µM]
CC(SCc1ccccc1)C(=O)N/N=C/c1cc2c(cc1Br)OCO2 (configuration not stated)	76.0%	-19.5%	27.0%	1.1%	10µM*
O=C(Cn1nc2ccccc2n1)N/N=C/c1cc([N+](=O)[O-])ccc1O	-6.2%	1.41µM*	u	1.8%	-13.3%
C=C1C(CCl)(CCl)C2(Cl)C(Cl)C(Cl)C1(Cl)C2(Cl)Cl (configuration not stated)	x	-29.4%	-2.5%	-5.0%	x
COCC1CCN(C(=O)c2cc(COc3cccc4cnccc34)on2)CC1	9.6%	12.6µM*	23.4%	4.1%	-26.0%
CCC(=O)NC(=S)Nc1ccc(NC(=O)c2ccc(Br)o2)cc1	-11.4%	9.4%	11.2µM*	u	12.9%
Cc1ccc(C(=O)N2CCN(c3ccc(NC(=O)c4ccc(Br)o4)cc3)CC2)cc1	19.1%	-20.1%	12.7%	-7.2%	15.1%
CC1CC(O)CC(C)(C)C1 (configuration not stated)	x	-0.6%	-19.7%	15.2%	x
C#CC[N+](C)(C)CCCCCCCCCCCC	14.6%	11.2µM*	u	1.9%	u
COc1cc(C(=O)Nc2ccc(NC(=O)c3cccc(Cl)c3)nc2)cc(OC)c1OC	-8.2%	19.4%	13.0%	2.7%	-0.6%
CC1CCN(C(=S)c2cn(Cc3ccc(F)cc3)c3ccccc23)CC1	-17.4%	11.2µM*	5.01µM*	-0.6%	7.08µM*
COc1ccc(Br)cc1/C=C/C(=O)Nc1ccc(C)cc1	-17.3%	-0.1%	40.8%	5.8%	4.47µM*
CC1=NN(C(=O)Cn2nc([N+](=O)[O-])cc2C)C(O)(C(F)(F)F)C1 (configuration not stated)	-4.2%	u	10µM*	-2.2%	-14.6%
COc1ccc(OCc2cccc(C(=O)Nc3cc(C)on3)c2)cc1	-8.4%	u	63.4%	-13.8%	u
O=c1c2nncn2c2cc(C(F)(F)F)ccc2n1CCNc1ncc(C(F)(F)F)cc1Cl	-2.8%	-3.2%	-9.8%	9.4%	51.3%
CC(=O)c1cc(NC(=O)c2cccc(C(F)(F)F)c2)c(=O)oc1/C=C/N(C)C	-0.4%	2.8%	12.7%	-7.9%	1.8%
Cc1cc(C)c2c(n1)SCC(=O)N2CC(=O)Nc1cccc(C)c1C	0.5%	x	x	x	-10.0%
CCOc1cc(/C=N/O)ccc1OCc1ccc(F)cc1	2.0%	-20.7%	8.4%	u	u
SMILES	HEK293 tox	Gal4-VP16 FLuc	RORg inh	GLP1R ag	GLP-1R inv ag
CCOc1ccccc1NC(=S)NCc1ccccc1	u	8.91µM*	7.08µM*	6.9%	u
c1ccc(NCc2cccnc2)cc1	6.3%	-1.1%	22.9%	12.1%	12.2%
Cc1ccc(N2CCN(C(=O)c3ccccc3Br)CC2)c(C)c1	5.3%	-9.7%	5.2%	-20.9%	10µM*
CNC(=O)C1CCC(Cn2c(=O)[nH]c3ccsc3c2=O)CC1 (configuration not stated)	3.1%	x	x	x	6.2%
CCOc1ccc(NC(=O)N(C)CCc2c(C)nn(C)c2C)cc1	-6.9%	x	x	x	-7.7%
O=C(CO)NCCCOc1cccc(CN2CCCCC2)c1	x	x	x	1.5%	x
CCCCc1nc2cc(C(=O)NCc3cn(C)nc3C)ccc2o1	-4.5%	0.0631µM*	1µM*	3.5%	5.6%
OC(COC(c1ccc(Cl)cc1)c1ccc(Cl)cc1)CN1CCc2ccccc2C1 (configuration not stated)	u	u	u	7.2%	5.01µM*
Cc1cccc(NC(=O)CCC(=O)N/N=C/c2cc([N+](=O)[O-])ccc2O)c1	9.6%	-7.3%	8.91µM*	-8.7%	u
CC(=O)Nc1ccc2ccccc2c1	20.2%	5.1%	32.9%	3.9%	1.2%
Cc1ccc2nc(SCC(=O)Nc3cc(C(F)(F)F)ccc3N3CCOCC3)[nH]c2c1	u	-19.6%	16.0%	16.9%	1.26µM*
C=CCC1(O)C=CCC2C3C4C(OC(C)(C)C)C2C1C34 (configuration not stated)	x	5.7%[10 µM]	-2.5%[10 µM]	x	x
CN(C)CCCNc1ncnc2c1c(-c1ccccc1)cn2-c1ccccc1	u	-17.3%	-23.7%	11.3%	3.98µM*
COc1ccc(C(=O)/C=C/c2ccc(OC)cc2OC)c(O)c1	4.0%	21.4%	0.794µM*	13.2%	9.4%
Cc1oc2ncn(CC(C)C)c(=O)c2c1C(=O)NCCCN(Cc1ccccc1)C(C)C	-18.6%	x	x	x	u
COc1ccc(C2/C=C\CN(C(=O)CC(C)(C)C)C(C)C(=O)N2Cc2ccc(F)cc2)cc1 (configuration not stated)	x	-2.7%	u	x	x
COC(=O)c1ccc2c(c1)C(=O)/C(=C/c1ccc(O)cc1)O2	-4.9%	1.58µM*	0.224µM*	9.7%	7.9%
CC(C)C[C@@H](CC(=O)N[C@@H](CCC(=O)O)CC(=O)O)NC(=O)[C@@H]1CCCC[C@H]1NC(=O)C[C@@H](NC(=O)C[C@H](Cc1c[nH]c2ccccc12)NC(=O)[C@@H]1CNCC[C@H]1N)C(C)C	x	-4.7%	9.7%	x	x
COc1cc2c(cc1OC)CN(c1ccc([N+](=O)[O-])cc1C#N)CC2	u	21.5%	15.9%	21.7%	-15.0%
Cc1ccc(-c2ccc(/C=C(\C#N)C(N)=S)n2C)cc1	3.8%	u	2.24µM*	26.7%	6.5%
CCn1c(SCc2ccccc2)nnc1C1CCN(S(=O)(=O)c2ccc(OC)cc2)CC1	-0.5%	-7.6%	u	-4.9%	-22.3%
NC(=O)C1CCN(Cc2nc3cc(Cl)ccc3c(=O)[nH]2)CC1	28.7%	21.7%	-2.9%	-13.8%	-9.6%
Cc1cccc(C(=O)NNC(=O)C(=O)NC(C)(C)C)c1	-20.2%	-2.3%	12.6µM*	-7.3%	0.2%
O=C(c1ccc(Cl)cc1)N1CCN(CCOc2ccccc2)CC1	-7.0%	u	25.6%	15.3%	11.2µM*
CC1(C)CC2(C)OC(=N)C1(C#N)C2(C#N)C#N (configuration not stated)	-9.9%	u	7.94µM*	-1.6%	42.2%
CCOC(=O)CSc1nnc([C@H](CC(C)C)NC(=O)OC(C)(C)C)o1	3.9%	1.9%	12.6µM*	-0.3%	5.4%
